Measured values published in PubChem BioAssay (NCI).
The panel holds about 79,000 compounds, 15% with a hit somewhere; the sample as a whole holds those more often. Activity calls are given as the source filed them. Rule as the data show it: active = growth inhibition above about 70%; inactive = the rest.

What was measured:
[1] = NCI Yeast Anticancer Drug Screen. Data for the rad52 strain (AID 147);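 also: 0% = growth of vehicle-treated control cultures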; conditions: S. cerevisiae rad52 mutant growth inhibition, active compounds read high
Outline: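 Here a repair-compromised yeast strain receives each compound; its growth is then quantified and normalised to vehicle-only controls.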

[2] = NCI Yeast Anticancer Drug Screen. Data for the wt1 strain (AID 149);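 also: 0% = growth of vehicle-treated wt1 cultures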; conditions: S. cerevisiae wt1 strain (SPY 50644) growth inhibition, active compounds read high
Outline: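 wt1 strain grown with compound or vehicle; inhibition taken from the growth difference.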

[3] = NCI Yeast Anticancer Drug Screen. Data for the rad50EPP+ strain (AID 151);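 also: 0% = growth of vehicle-treated control cultures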; conditions: S. cerevisiae rad50 mutant strain, active compounds read high
Outline: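 Read-out is yeast growth inhibition relative to vehicle; cells used were the rad50EPP+ strain.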

[4] = NCI Yeast Anticancer Drug Screen. Data for the mgt1 strain (AID 153); conditions: S. cerevisiae mgt1 mutant growth inhibition, active compounds read high
Outline: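 Measured: inhibition of mgt1 yeast growth by compound, normalized to vehicle-treated cultures.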

[5] = NCI Yeast Anticancer Drug Screen. Data for the rad50 strain (AID 155);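 also: 0% = growth of vehicle-only cultures of the same strain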; conditions: S. cerevisiae rad50 strain growth inhibition, active compounds read high
Outline: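 DNA repair mutant yeast, compound exposure, growth read-out; inhibition is taken relative to vehicle.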

[6] = NCI Yeast Anticancer Drug Screen. Data for the mec2-1 strain (AID 157); conditions: S. cerevisiae mec2-1 strain, active compounds read high
Outline: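 Using mec2-1 yeast: add compound, measure growth, express inhibition versus vehicle-treated cultures.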

[7] = NCI Yeast Anticancer Drug Screen. Data for the rad14 strain (AID 159);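 also: 0% = growth of vehicle-treated control cultures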; conditions: S. cerevisiae rad14 strain growth inhibition, active compounds read high
Outline: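 DNA repair-defective yeast, compound-exposed; % growth inhibition derived by comparison with vehicle-treated controls.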

[8] = NCI Yeast Anticancer Drug Screen. Data for the sgs1 mgt1 strain (AID 161);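 also: 0% = growth of cultures given vehicle only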; conditions: S. cerevisiae sgs1 mgt1 strain, active compounds read high
Outline: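 This yeast growth screen uses a strain with defined DNA-repair lesions; compound-treated growth is compared with vehicle-treated growth.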

[9] = NCI Yeast Anticancer Drug Screen. Data for the CLN2oe strain (AID 163);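 also: 0% = growth of vehicle-only control cultures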; conditions: S. cerevisiae CLN2oe strain, active compounds read high
Outline: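 Whole-cell yeast growth assay. A strain engineered for altered cell-cycle control received compound, and inhibition relative to vehicle-treated cultures was recorded.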

[10] = NCI Yeast Anticancer Drug Screen. Data for the cln2 rad14 strain (AID 165);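 also: 0% = growth equal to vehicle treated cultures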; conditions: S. cerevisiae cln2 rad14 strain, active compounds read high
Outline: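 Yeast strain cln2 rad14, bearing defects in cell cycle control and DNA repair, serves as the test system; values reflect growth inhibition compared with vehicle.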

[11] = NCI Yeast Anticancer Drug Screen. Data for the bub3 strain (AID 167); conditions: S. cerevisiae bub3 mutant strain, active compounds read high
Outline: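 In this screen, a yeast mutant lacking normal mitotic checkpoint function is challenged with compound. Relative growth versus vehicle gives the inhibition value.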

[12] = NCI Yeast Anticancer Drug Screen. Data for the wt2 strain (AID 169);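 also: 0% = growth of vehicle-treated yeast cultures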; conditions: S. cerevisiae wt2 strain growth inhibition, active compounds read high
Outline: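 Treated yeast vs. vehicle-treated yeast: growth inhibition determined.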

[13] = NCI Yeast Anticancer Drug Screen. Data for the mlh1 strain (AID 171);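 also: 0% = growth of vehicle-treated control cultures of the same strain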; conditions: S. cerevisiae mlh1 strain growth inhibition, active compounds read high
Outline: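 A yeast strain with a defined genetic lesion serves as the test organism. Cultures receive compound or vehicle, and growth is measured.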

[14] = NCI Yeast Anticancer Drug Screen. Data for the sgs1 strain (AID 173);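 also: 0% = growth of vehicle-only control cultures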; conditions: S. cerevisiae sgs1 mutant, active compounds read high
Outline: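 A genetically defined yeast mutant is incubated with the test compound, and its growth is compared to that of the same strain given vehicle.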

[15] = NCI Yeast Anticancer Drug Screen. Data for the mlh1 rad18 strain (AID 175); conditions: S. cerevisiae mlh1 rad18 strain growth inhibition, active compounds read high
Outline: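 Steps: expose repair-defective yeast to compound; measure growth; express inhibition against vehicle-treated controls.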

[16] = NCI Yeast Anticancer Drug Screen. Data for the rad18 strain (AID 177); conditions: S. cerevisiae rad18 mutant growth inhibition, active compounds read high
Outline: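 Measured value is growth inhibition of a yeast strain bearing a DNA repair alteration, referenced to vehicle-treated cells.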

[17] = at 5.0 µM (retest, dose inferred, filed as 0.5)
[18] = at 50.0 µM (retest, dose inferred, filed as 5.0)

Measured: growth inhibition

Oc1cccc2c(Cl)ccnc12
active: [1]; at 3.7 µM 99% | [1]; at 11.0 µM 99% | [1]; at 33.0 µM 95% | [1]; at 100.0 µM 98% | [2]; at 3.7 µM 98% | [2]; at 33.0 µM 97% | [2]; at 100.0 µM 99% | [3]; at 1.2 µM 83% | [3]; at 3.7 µM 102% | [3]; at 11.0 µM 81% | [3]; at 33.0 µM 97% | [3]; at 100.0 µM 97% | [4]; at 3.7 µM 99% | [4]; at 11.0 µM 98% | [4]; at 33.0 µM 95% | [4]; at 100.0 µM 98% | [5]; at 3.7 µM 100% | [5]; [17] 99% | [5]; at 11.0 µM 98% | [5]; at 33.0 µM 97% | [5]; [18] 99% | [5]; at 50.0 µM 91.5% | [5]; at 100.0 µM 97% | [6]; [17] 99% | [6]; at 11.0 µM 99% | [6]; at 33.0 µM 97% | [6]; [18] 99% | [6]; at 50.0 µM 93.2% | [6]; at 100.0 µM 99% | [7]; at 3.7 µM 99% | [7]; at 11.0 µM 99% | [7]; at 33.0 µM 96% | [7]; at 100.0 µM 98% | [8]; [18] 99% | [8]; at 50.0 µM 93.8% | [9]; at 3.7 µM 96% | [9]; at 11.0 µM 97% | [9]; at 33.0 µM 93% | [9]; at 100.0 µM 97% | [10]; [18] 99% | [10]; at 50.0 µM 91.8% | [11]; [17] 93% | [11]; at 11.0 µM 98% | [11]; at 33.0 µM 92% | [11]; [18] 100% | [11]; at 50.0 µM 92.8% | [11]; at 100.0 µM 97% | [12]; at 3.7 µM 97% | [12]; at 11.0 µM 98% | [12]; at 33.0 µM 97% | [12]; at 100.0 µM 98% | [13]; at 3.7 µM 99% | [13]; at 11.0 µM 98% | [13]; at 33.0 µM 97% | [13]; at 100.0 µM 99% | [14]; at 3.7 µM 99% | [14]; at 11.0 µM 99% | [14]; at 33.0 µM 96% | [14]; at 100.0 µM 98% | [15]; [17] 100% | [15]; [18] 99% | [15]; at 50.0 µM 91% | [16]; at 3.7 µM 98% | [16]; at 11.0 µM 97% | [16]; at 33.0 µM 92% | [16]; at 100.0 µM 97%
inactive: [1]; at 1.2 µM 42% | [2]; at 1.2 µM 47% | [2]; at 11.0 µM 38% | [4]; at 1.2 µM 41% | [5]; at 1.2 µM 43% | [6]; at 1.2 µM 39% | [6]; at 3.7 µM 63% | [7]; at 1.2 µM 37% | [8]; [17] -5% | [9]; at 1.2 µM 52% | [10]; [17] 43% | [11]; at 1.2 µM 32% | [11]; at 3.7 µM 54% | [12]; at 1.2 µM 38% | [13]; at 1.2 µM 27% | [14]; at 1.2 µM 36% | [16]; at 1.2 µM 33%

CC(C)/C(Cl)=N\OC(=O)Nc1cccc(Cl)c1
active: [6]; at 50.0 µM 87.8% | [8]; [18] 83% | [8]; at 50.0 µM 85.2% | [10]; at 50.0 µM 72.3% | [11]; [18] 88% | [11]; at 50.0 µM 82.3% | [15]; at 50.0 µM 77.5%
inactive: [1]; at 1.2 µM -4% | [1]; at 3.7 µM -7% | [1]; at 11.0 µM -4% | [1]; at 33.0 µM -3% | [1]; at 100.0 µM -2% | [2]; at 1.2 µM -2% | [2]; at 3.7 µM 0% | [2]; at 11.0 µM -1% | [2]; at 33.0 µM -2% | [2]; at 100.0 µM 1% | [3]; at 1.2 µM -2% | [3]; at 3.7 µM -2% | [3]; at 11.0 µM 1% | [3]; at 33.0 µM 2% | [3]; at 100.0 µM 0% | [4]; at 1.2 µM -1% | [4]; at 3.7 µM -3% | [4]; at 11.0 µM 12% | [4]; at 33.0 µM -26% | [4]; at 100.0 µM 0% | [5]; at 1.2 µM -2% | [5]; at 3.7 µM -5% | [5]; [17] 8% | [5]; at 11.0 µM -26% | [5]; at 33.0 µM -1% | [5]; [18] 47% | [5]; at 50.0 µM 69.5% | [5]; at 100.0 µM 3% | [6]; at 1.2 µM 0% | [6]; at 3.7 µM 0% | [6]; [17] -17% | [6]; at 11.0 µM 2% | [6]; at 33.0 µM 2% | [6]; [18] 30% | [6]; at 100.0 µM 1% | [7]; at 1.2 µM 0% | [7]; at 3.7 µM 2% | [7]; at 11.0 µM 0% | [7]; at 33.0 µM 4% | [7]; at 100.0 µM 6% | [8]; [17] -17% | [9]; at 1.2 µM -4% | [9]; at 3.7 µM -3% | [9]; at 11.0 µM -6% | [9]; at 33.0 µM -3% | [9]; at 100.0 µM 10% | [10]; [17] -3% | [10]; [18] 19% | [11]; at 1.2 µM 1% | [11]; at 3.7 µM 4% | [11]; [17] -29% | [11]; at 11.0 µM 10% | [11]; at 33.0 µM 12% | [11]; at 100.0 µM 10% | [12]; at 1.2 µM -2% | [12]; at 3.7 µM -3% | [12]; at 11.0 µM -2% | [12]; at 33.0 µM -4% | [12]; at 100.0 µM 0% | [13]; at 1.2 µM -1% | [13]; at 3.7 µM -7% | [13]; at 11.0 µM 0% | [13]; at 33.0 µM 0% | [13]; at 100.0 µM -2% | [14]; at 1.2 µM 0% | [14]; at 3.7 µM 1% | [14]; at 11.0 µM 2% | [14]; at 33.0 µM 1% | [14]; at 100.0 µM 2% | [15]; [17] -12% | [15]; [18] 22% | [16]; at 1.2 µM -7% | [16]; at 3.7 µM -8% | [16]; at 11.0 µM -10% | [16]; at 33.0 µM -24% | [16]; at 100.0 µM -1%
